From ChEMBL document CHEMBL4513216, “Probing the Open Global Health Chemical Diversity Library for Multistage-Active Starting Points for Next-Generation Antimalarials” (ACS Infect Dis, 2020)
About 8,600 (12%) of roughly 69,000 compounds showed an effect of 50% or more. This excerpt belongs to a sample that is enriched for strong results.

Test system: Plasmodium berghei
Experiment: Screen against P. berghei liver stage (PbLuc), transformed with Luciferase, at 10uM
Type: functional, HepG2
Conditions: tested at 10 uM

SMILES | INHIBITION [%]
Cn1ccnc1CN1CCOC(C)(C(=O)N2CCOCC2)C1 (configuration not stated) | 35.2
CNC(=O)[C@@]12CCO[C@@H]1CCN(Cc1cccc(C)c1)C2 | 38.1
Cc1nc(C(C)(C)C)sc1C(=O)NCCNc1ncccc1C#N | -26.6
Fc1cnc(N2CCCn3c(nnc3Cn3cccc3)C2)nc1 | -23.4
Cc1cncc(CN2CC[C@@](O)(CNC(=O)c3c[nH]cn3)[C@H](O)C2)c1 | 32.7
CC(C)Cn1ccc2c(NC(=O)c3n[nH]c4c3CCC4)cccc21 | 90.8
COc1ccc(CN2C[C@@H]3C(CC(=O)N4CCCC4)[C@@H]3C2)cc1 (some centres not stated) | 17.4
CC(NC(=O)c1ccnn1C)c1ccc(OCC2CC2)c(F)c1 (configuration not stated) | 68.2
Cc1n[nH]c(C)c1CCC(=O)N1CCC(O)(CN2CCOCC2)C1 (configuration not stated) | 53.65
CCCN1CCCC2(CCN(c3nc(C)nc4ccsc34)C2)C1=O (configuration not stated) | 76.5
Cc1cc2ncn(C[C@]3(O)CCCN4CCCC[C@@H]43)c2cc1C | 49.4
Cc1ccc(C(NC(=O)CN2CCc3cncnc3C2)C2CC2)cc1 (configuration not stated) | 34.2
OCC1(O)CCCN(Cc2noc(-c3ccccc3)n2)C1 (configuration not stated) | 9.41
c1ccc(-n2cc(CN3CCCCC3Cn3cncn3)nn2)cc1 (configuration not stated) | 0.914
Cc1n[nH]c(C)c1NC(=O)NCc1cc[nH]n1 | 36
COc1ccccc1-n1nc(-c2ccco2)n(CC(=O)NC2CC2)c1=O | 27.6
CNC(=O)[C@H]1C[C@@H]2CN(C(=O)c3occc3C)C[C@@H]2N1S(C)(=O)=O | -0.371
CN1CC(C(=O)NCc2ccc(Br)cc2F)CC1=O (configuration not stated) | -18.5
O=C(O)c1ccc2ccc(N3CCN(CC4CC4)CC3)n2c1 | 54.1
Cc1cccc(C(=O)N2CCN(S(C)(=O)=O)[C@@H](C)C2)c1Cl | 22.6
O=C(Cc1ccsc1)N1CCOC(c2nc(-c3ncccn3)no2)C1 (configuration not stated) | 21.9
CCOCCC(=O)N1CCCC(c2cc(C(F)(F)F)[nH]n2)C1 (configuration not stated) | 7.97
CN1CCOC(CNCc2coc(-c3ccccc3)n2)C1 (configuration not stated) | 22.5
O=c1c(Cc2ccccc2)c(O)ccn1CCc1ccccc1 | 56.2
CNS(=O)(=O)c1ccc(C(=O)N2CCCC2c2ccccc2C)o1 (configuration not stated) | 7.27
Cc1noc(CN2CCN(CCO)CC2)n1 | -14.9

SMILES | INHIBITION [%]
CC(C)(C)C(Cn1cccn1)NC(=O)c1ccco1 (configuration not stated) | 35.2
CC(C)(O)CCc1cccc(C(=O)N2CCC[C@H]2C(N)=O)c1 | 40.2
CCC1(CO)CCCN(C(=O)c2cc(COc3cccc(F)c3)[nH]n2)C1 (configuration not stated) | 20.9
O=C(c1cc(=O)n(-c2ccccc2)[nH]1)N1CCCC(c2ccn[nH]2)C1 (configuration not stated) | 55
O=C(COc1ccc2c(c1)OCO2)NCc1ccco1 | 31.135
COCCOCC1CCN(C(=O)c2ccc3[nH]cnc3c2)C1 (configuration not stated) | -24.9
CS(=O)(=O)N1C[C@@H]2CCN(C(=O)c3cscn3)[C@@H]2C1 | 31.5
CC(=O)N1[C@@H](C(=O)NCC2CC2)C[C@@H]2CN(Cc3nccs3)C[C@@H]21 | 39.5
O=C(Cc1ccccc1)N1Cc2nccn2CC(CN2CCCC2)C1 (configuration not stated) | 11.3
NC(=O)CCCNC(=O)Cc1csc(Cc2ccccn2)n1 | 46.6
CCc1nc(CN2CCCN(C(=O)COC)CC2)cs1 | -61.4
Cc1cccc(OCCC(=O)N2CCCN(CC(N)=O)CC2)c1C | 55.9
Clc1cccc(Cl)c1CN(CCCN1CCOCC1)Cc1cccnc1 | 19.3
CN(C)CC(=O)N1CCC2(CC1)COCCN(c1ncccn1)C2 | -13.2
Cc1noc(CNC2CCCN(Cc3noc(C4CC4)n3)C2)n1 (configuration not stated) | -52.5
Cc1c(NC(=O)c2noc3c2CCCC3)cnn1C | 10
COCc1nc2cc(NCc3ncc[nH]3)ccc2o1 | -10.8
O=C(NCCC(=O)N1CCCCCCC1)c1ccoc1 | -18
COc1ccc(C2SCC(=O)N2c2ncc(C)s2)cc1 (configuration not stated) | 24.7
CNC(=O)c1cc2c(nc1N(C)C)CCN(c1ncccn1)CC2 | 63.8
CC(C)CNC(=O)[C@H]1CCS(=O)(=O)[C@@H]2CN(Cc3cccc(Cl)c3)C[C@H]12 | 36.8
Cc1nc(CN(C)C2CCN(CCC(=O)N3CCOCC3)C2)no1 (configuration not stated) | 51.1
CCn1nc(NC(=O)Cn2ccc(C(C)=O)n2)c2ccccc21 | 7.38
COc1nn(C)c2c1CCCN(C(=O)c1ccsc1)C2 | -15.7
Cc1cnn(C2CCCN(C(=O)c3cn4ccccc4n3)C2)c1 (configuration not stated) | 22.3
Cc1nc(-n2cnnc2)ccc1-c1cccc2c1CCNC2 | 61.1
